Key:
Assay in all cases: log2 ratio of Biotin-Ahx-Ub-VS probe labelling (fragment/DMSO); higher = less target engagement (more negative = stronger competition), active = hit call of the paper (q ≤ 0.05, log2 ratio ≤ -1)
Conditions in all cases: compound concentration: 200 uM; treatment time: 3 h
[1] = biological target: USP34 (UniProt Q70CQ2)
Procedure, shortened: (§1)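 Global-median-normalised Spectronaut label-free quantities were compared by unpaired t-test, and values are average log2 ratios of fragment over vehicle. Only proteins with ≥2 unique peptides were used. HEK293T lysate (495 µg per sample) was treated in triplicate with fragment at 200 µM or vehicle for 3 h and then with Biotin-Ahx-Ub-VS at 0.5 µM final for 1 h. Labelled DUBs were then NeutrAvidin-enriched, digested with LysC and trypsin, and run by diaPASEF LC-MS/MS.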

[2] = biological target: T1, USP36 (UniProt Q9P275)
T1 sequence (whole entry): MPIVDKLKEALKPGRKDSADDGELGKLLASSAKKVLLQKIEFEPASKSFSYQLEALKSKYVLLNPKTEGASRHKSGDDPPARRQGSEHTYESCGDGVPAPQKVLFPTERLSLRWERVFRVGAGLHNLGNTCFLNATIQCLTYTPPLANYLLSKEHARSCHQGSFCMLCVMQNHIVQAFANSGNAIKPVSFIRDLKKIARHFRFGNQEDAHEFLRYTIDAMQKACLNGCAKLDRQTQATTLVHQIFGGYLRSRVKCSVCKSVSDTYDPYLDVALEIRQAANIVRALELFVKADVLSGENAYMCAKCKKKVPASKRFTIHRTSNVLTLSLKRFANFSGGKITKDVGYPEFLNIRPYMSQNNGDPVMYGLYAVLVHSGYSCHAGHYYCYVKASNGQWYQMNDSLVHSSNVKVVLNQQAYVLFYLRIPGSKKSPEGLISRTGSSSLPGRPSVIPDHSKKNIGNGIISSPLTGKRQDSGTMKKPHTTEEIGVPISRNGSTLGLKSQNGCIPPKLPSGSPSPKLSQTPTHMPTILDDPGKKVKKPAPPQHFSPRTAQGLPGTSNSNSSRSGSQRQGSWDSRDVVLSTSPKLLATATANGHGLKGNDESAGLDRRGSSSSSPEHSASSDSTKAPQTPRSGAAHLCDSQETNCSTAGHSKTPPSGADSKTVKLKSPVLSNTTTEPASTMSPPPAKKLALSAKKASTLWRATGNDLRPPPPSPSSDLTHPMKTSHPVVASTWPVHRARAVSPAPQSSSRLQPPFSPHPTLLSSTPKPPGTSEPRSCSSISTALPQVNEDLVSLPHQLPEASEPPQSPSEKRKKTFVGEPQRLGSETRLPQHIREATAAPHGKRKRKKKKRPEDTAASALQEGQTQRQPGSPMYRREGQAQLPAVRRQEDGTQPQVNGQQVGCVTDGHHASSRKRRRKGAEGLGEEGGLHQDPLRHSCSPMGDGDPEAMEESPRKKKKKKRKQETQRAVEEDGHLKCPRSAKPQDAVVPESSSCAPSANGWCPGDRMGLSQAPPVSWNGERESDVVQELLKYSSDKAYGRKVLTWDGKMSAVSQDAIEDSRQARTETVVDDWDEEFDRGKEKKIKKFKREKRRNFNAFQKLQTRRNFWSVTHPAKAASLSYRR
Procedure, shortened: as §1

[3] = biological target: T2, USP38 (UniProt Q8NB14)
T2 sequence (whole entry): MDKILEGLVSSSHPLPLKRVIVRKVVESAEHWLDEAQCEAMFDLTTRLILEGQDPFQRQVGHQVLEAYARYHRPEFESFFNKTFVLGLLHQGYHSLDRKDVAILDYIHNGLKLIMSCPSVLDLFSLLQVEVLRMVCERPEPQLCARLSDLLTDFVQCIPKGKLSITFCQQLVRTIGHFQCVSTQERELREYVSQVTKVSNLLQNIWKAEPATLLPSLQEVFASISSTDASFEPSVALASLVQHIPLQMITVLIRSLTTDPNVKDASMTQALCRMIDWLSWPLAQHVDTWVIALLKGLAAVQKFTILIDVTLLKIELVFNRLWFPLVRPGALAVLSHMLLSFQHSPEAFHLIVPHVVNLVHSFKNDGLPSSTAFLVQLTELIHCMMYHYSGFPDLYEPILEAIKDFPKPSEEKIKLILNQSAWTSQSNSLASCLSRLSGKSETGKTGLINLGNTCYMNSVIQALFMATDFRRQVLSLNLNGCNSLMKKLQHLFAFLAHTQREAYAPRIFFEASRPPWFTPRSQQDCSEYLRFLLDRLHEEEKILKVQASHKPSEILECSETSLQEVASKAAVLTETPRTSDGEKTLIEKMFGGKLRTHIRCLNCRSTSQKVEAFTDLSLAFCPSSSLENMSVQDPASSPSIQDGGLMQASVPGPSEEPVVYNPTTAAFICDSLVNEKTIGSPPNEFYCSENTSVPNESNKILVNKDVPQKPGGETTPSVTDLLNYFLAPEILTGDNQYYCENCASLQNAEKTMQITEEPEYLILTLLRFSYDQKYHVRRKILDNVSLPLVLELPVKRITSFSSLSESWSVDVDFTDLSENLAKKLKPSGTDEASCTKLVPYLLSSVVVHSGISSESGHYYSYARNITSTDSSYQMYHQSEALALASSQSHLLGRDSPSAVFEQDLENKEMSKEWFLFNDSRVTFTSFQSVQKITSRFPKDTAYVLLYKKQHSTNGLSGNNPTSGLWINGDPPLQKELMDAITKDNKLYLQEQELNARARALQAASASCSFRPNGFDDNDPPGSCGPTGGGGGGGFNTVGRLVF
Procedure, shortened: as §1

[4] = biological target: T3, USP39 (UniProt Q53GS9)
T3 sequence (whole entry): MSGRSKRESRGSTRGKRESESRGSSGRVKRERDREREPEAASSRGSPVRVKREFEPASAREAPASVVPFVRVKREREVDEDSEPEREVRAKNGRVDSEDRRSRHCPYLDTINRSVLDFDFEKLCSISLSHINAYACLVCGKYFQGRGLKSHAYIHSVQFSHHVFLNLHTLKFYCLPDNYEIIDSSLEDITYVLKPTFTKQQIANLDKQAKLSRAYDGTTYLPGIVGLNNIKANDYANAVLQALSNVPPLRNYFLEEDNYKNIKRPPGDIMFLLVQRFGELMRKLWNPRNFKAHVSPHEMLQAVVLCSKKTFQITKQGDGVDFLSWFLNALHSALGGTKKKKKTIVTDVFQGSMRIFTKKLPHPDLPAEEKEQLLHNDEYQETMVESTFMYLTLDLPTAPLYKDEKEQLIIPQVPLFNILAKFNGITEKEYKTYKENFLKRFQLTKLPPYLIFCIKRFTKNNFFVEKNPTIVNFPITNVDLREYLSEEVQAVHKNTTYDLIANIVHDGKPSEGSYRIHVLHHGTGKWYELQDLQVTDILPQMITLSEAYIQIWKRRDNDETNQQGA
Procedure, shortened: as §1

[5] = biological target: T4, USP4 (UniProt Q13107)
T4 sequence (whole entry): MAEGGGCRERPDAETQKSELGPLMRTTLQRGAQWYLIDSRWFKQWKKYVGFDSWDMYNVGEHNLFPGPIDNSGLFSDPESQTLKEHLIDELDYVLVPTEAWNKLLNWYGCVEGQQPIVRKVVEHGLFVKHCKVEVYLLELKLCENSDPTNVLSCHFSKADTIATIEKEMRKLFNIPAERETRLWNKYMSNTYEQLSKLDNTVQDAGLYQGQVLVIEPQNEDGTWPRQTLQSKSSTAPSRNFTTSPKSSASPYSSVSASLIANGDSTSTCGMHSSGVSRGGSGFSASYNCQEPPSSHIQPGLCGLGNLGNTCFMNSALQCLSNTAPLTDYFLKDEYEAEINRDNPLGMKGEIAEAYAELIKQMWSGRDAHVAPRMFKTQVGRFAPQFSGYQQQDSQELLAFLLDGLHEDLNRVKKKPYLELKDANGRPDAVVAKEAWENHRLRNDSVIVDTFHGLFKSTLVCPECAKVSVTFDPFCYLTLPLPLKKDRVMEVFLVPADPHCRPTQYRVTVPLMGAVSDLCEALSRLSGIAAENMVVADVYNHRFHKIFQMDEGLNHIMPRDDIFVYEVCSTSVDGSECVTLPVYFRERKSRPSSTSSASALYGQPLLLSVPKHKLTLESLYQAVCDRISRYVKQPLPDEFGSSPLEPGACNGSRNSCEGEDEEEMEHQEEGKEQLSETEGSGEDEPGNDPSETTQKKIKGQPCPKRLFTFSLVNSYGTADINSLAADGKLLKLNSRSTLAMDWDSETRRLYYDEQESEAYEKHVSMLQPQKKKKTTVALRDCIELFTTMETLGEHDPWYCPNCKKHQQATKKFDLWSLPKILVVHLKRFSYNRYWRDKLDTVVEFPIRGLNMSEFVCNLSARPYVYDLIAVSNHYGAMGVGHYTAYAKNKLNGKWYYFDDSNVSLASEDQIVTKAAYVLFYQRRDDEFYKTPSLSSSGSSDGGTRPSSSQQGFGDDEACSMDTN
Procedure, shortened: as §1

Measured: log2 ratio of Biotin-Ahx-Ub-VS probe labelling

Sequence of USP34 (Q70CQ2 whole entry, the tested form may be a part): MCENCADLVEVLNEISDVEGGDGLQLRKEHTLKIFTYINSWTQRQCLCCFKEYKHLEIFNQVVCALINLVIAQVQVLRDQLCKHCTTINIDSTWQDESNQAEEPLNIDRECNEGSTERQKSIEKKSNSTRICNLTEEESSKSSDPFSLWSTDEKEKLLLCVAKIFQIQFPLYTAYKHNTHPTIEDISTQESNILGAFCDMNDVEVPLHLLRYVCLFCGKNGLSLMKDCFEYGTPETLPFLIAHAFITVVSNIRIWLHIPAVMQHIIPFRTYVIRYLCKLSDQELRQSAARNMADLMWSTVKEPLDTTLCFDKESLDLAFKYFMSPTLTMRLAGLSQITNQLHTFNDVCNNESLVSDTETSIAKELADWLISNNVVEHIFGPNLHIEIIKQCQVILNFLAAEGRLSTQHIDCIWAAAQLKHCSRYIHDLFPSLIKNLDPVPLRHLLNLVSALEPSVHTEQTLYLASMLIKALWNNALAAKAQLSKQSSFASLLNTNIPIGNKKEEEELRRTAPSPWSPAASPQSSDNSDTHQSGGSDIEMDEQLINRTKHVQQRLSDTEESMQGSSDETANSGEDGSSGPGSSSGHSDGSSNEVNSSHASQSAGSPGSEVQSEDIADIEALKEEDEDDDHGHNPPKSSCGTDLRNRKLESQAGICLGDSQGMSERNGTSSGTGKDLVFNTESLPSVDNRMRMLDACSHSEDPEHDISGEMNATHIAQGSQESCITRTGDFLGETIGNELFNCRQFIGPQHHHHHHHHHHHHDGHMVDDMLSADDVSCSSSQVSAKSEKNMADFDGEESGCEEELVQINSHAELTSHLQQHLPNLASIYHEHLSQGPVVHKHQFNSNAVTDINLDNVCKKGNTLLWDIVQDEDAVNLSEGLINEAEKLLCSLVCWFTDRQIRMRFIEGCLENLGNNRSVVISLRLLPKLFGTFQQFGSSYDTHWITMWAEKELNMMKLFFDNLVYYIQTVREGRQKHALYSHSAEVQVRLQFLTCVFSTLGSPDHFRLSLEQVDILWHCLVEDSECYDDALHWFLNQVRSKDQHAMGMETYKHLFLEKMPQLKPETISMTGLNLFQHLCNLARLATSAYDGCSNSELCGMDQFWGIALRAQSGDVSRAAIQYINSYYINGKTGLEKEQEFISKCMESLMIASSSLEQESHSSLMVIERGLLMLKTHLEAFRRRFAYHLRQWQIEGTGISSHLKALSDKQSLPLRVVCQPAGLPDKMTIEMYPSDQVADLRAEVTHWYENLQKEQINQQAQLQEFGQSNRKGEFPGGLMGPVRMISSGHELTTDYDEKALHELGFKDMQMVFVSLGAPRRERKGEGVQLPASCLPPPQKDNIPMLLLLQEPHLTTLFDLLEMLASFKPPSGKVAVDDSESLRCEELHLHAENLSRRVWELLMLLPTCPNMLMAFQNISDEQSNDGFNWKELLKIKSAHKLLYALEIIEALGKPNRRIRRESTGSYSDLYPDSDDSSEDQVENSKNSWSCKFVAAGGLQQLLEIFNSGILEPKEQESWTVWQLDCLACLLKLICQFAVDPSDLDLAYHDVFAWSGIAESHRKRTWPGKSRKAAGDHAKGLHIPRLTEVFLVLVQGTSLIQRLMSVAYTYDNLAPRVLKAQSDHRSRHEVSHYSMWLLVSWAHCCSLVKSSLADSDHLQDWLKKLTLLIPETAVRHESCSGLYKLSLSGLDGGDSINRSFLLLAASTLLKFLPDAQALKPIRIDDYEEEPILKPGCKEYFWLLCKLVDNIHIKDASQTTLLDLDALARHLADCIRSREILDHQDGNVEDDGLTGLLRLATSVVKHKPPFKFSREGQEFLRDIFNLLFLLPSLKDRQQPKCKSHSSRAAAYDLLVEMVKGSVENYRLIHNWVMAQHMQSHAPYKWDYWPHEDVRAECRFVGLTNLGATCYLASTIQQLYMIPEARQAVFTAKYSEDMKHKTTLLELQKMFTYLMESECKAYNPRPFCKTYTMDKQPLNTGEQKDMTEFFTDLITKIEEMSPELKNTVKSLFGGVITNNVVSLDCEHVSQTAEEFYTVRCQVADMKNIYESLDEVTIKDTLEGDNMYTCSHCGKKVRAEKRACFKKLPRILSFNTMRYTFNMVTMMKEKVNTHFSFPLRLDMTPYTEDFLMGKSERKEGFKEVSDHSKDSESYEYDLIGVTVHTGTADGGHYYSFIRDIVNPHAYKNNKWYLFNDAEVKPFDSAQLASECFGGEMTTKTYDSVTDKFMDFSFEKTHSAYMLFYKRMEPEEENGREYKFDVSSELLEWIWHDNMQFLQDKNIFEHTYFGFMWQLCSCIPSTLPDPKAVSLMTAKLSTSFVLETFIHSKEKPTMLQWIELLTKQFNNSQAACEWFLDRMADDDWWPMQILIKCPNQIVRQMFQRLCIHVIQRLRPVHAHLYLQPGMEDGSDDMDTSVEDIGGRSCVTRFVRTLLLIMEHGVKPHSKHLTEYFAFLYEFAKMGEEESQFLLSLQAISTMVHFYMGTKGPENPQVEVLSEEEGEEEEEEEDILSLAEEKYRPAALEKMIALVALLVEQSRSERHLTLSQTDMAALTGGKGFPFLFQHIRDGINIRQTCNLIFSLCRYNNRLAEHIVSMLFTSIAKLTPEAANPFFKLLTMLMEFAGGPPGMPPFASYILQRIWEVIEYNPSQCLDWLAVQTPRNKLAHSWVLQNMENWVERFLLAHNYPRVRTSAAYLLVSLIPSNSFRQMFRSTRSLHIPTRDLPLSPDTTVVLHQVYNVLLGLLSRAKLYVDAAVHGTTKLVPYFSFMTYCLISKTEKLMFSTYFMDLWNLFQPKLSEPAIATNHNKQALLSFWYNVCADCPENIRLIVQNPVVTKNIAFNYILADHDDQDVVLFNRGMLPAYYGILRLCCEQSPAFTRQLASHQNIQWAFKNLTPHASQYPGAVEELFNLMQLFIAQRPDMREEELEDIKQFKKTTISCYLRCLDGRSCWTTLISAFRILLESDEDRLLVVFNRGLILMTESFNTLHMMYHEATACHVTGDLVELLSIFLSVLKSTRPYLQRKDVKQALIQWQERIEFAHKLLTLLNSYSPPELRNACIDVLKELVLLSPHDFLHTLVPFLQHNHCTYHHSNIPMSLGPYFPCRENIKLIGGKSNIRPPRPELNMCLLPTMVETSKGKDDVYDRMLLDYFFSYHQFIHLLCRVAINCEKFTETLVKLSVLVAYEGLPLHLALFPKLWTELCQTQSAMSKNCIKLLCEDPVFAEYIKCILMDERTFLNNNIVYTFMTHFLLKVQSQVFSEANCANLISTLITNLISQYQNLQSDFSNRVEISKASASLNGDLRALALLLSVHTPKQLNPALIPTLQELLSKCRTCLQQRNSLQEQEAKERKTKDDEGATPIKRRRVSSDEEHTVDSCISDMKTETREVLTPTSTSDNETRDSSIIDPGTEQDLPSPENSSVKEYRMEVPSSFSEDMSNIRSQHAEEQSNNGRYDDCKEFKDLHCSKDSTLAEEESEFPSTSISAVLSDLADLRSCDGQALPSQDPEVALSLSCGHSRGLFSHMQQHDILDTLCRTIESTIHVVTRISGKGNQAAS

O=C(CCl)N1CCCCCC1c1ncon1 (stereo not given)
inactive: [1] 0.0612 | [2] -0.0657 | [3] 0.0218 | [4] -0.043 | [5] -0.0581

From the supplement of paper PMC11732987, “Enantioselective OTUD7B fragment discovery through chemoproteomics screening and high-throughput optimisation” (Communications Chemistry, 2025)
